Compound activity as filed in PubChem.
Pf growth 48h = Primary qHTS for delayed death inhibitors of the malarial parasite plastid, 48 hour incubation; Potency, µM (titrated, usually from 28.7 µM), for the others: at the top dose activity change, negative = inhibition, hits mostly inhibitors; hit rate 5.9% among 310,000; P. falciparum luciferase growth in erythrocytes, 48 h
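Erythrocytes infected with P. falciparum carrying an integrated firefly luciferase reporter (2% hematocrit, 0.1% parasitemia final) were exposed to compounds in RPMI 1640 with 0.5% Albumax at 37 C, 5% CO2. Growth inhibition was scored as reduced luminescence.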
AMA1 RON2 block = qHTS for Inhibitors of AMA1-RON; Towards Development of Antimalarial Drug Lead: Primary Screen. Plasmodium falciparum AMA1 (3D7) - RON2 peptide interaction. AlphaScreen AMA1-biotinylated RON2 peptide binding. Potency, µM (series often up to 58.2 µM), without a hit: top-dose activity change, negative = inhibition, most hits filed as inhibitors. hit rate 0.2% among 360,000;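 also: 0% = vehicle wells and -100% = peptide control; nearly all actives have a fitted effect of over 45% in size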
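AMA1 (3D7) with his tag at 25 nM final met compounds first, then biotinylated RON2 peptide at 25 nM; detection used donor plus acceptor beads, 10 µg/mL apiece, read by AlphaScreen after 30 min at room temperature.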
VACV Venus inh = qHTS for Stage-Specific Inhibitors of Vaccinia Orthopoxvirus: Venus Reporter Primary qHTS. hit rate 0.46% among 330,000. AID 720580, 2013. Potency, µM (top dose mostly 36.5 µM), for the others: top-dose activity change, negative = inhibition, most hits filed as inhibitors. Vaccinia virus Venus reporter expression, fluorescence; calls by dose curve; tested in A549 cells; also: nearly all actives have a fitted effect of over 30% in size
VACV mCherry inh = qHTS for Stage-Specific Inhibitors of Vaccinia Orthopoxvirus: mCherry Reporter Primary qHTS. Potency, µM (titrated, usually from 36.5 µM), for the others: top-dose activity change, negative = inhibition, actives largely listed as inhibitors. Vaccinia virus mCherry reporter infection, fluorescence. AID 720579, 2013. hit rate 0.63% among 310,000; calls by dose curve; tested in A549 cells; also: nearly all actives have a fitted effect of over 35% in size
Pf growth 96h = Primary qHTS for delayed death inhibitors of the malarial parasite plastid, 96 hour incubation | P. falciparum luciferase reporter growth, 96 h | Potency, µM (highest dose often 28.7 µM), without a hit: at the top dose activity change, negative = inhibition, hits mostly inhibitors | hit rate 6.9% among 320,000
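Luminescence readout: decreased luciferase signal marks inhibited growth of reporter-expressing P. falciparum in infected red cells (2% hematocrit, 0.05% parasitemia final), exposed to compound two generations (96 h, 37 C, 5% CO2).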
Starred values were filed as active, the others as inactive; i = inactive; ? = inconclusive; · = not tested or not shown; [ ] = another dose, or the depositor's remark. Only some compounds are listed: those with a hit (about 8.7% of all), similar ones and a draw of the others. Unless noted, calls follow the shape of the dose curve; as a rule, active = well fitted curve in the direction sought with a large enough effect; inconclusive = small, poorly fitted or top-dose-only effect, or another doubt; inactive = no such curve, though single readings can be large; an effect the other way counts as inactive or inconclusive. Unless noted, % is scaled to controls: 0 for no effect and ±100 for the full control effect; potency is read from the fitted curve at half-maximal effect.

SMILES	Pf growth 48h	AMA1 RON2 block	VACV Venus inh	VACV mCherry inh	Pf growth 96h
COCCCN1C(=O)c2[nH]nc(-c3ccccc3O)c2C1c1ccc(Cl)cc1 (stereo not drawn)	?	14.6%	·	·	?
O=C(N/N=C/c1ccccc1[N+](=O)[O-])c1ccncc1	75.4%	1.8%	-1.7%	-10.7%	0.165µM*
CCOc1ccccc1C1CC(c2ccc(Br)cc2)Nc2nc(N)nn21 (stereo not drawn)	?	1.3%	·	·	7.38µM*
COc1ccc(CCC(=O)NCc2nc3cccnc3n2Cc2ccc(F)cc2)cc1	·	·	-7.0%	-10.7%	·
Cc1cc(N2C(=O)C(=O)/C(=C(/O)c3ccc(F)cc3)C2c2ccc(F)cc2)no1 (stereo not drawn)	15.3%	36.7%	-7.0%	i	0.828µM*
Cc1c(-c2nnc(-c3ccc(C(F)(F)F)cc3)o2)cnn1-c1ccccc1	·	-1.9%	-11.0%	·	38.9%
Cc1ccc(-c2cc(C(=O)N/N=C/c3ccco3)n[nH]2)s1	10.4µM*	22.6%	-5.2%	i	67.8%
Cc1nc(C)c(C(=O)N/N=C/c2cc(Br)ccc2O)s1	2.33µM*	62.3%	·	·	5.22µM*
O=C(CCc1nc2ccccc2[nH]1)Nc1ccccc1	2.7%	19.1%	-8.1%	-13.7%	-17.7%
Cc1sc2nc(SCC(=O)NCc3ccco3)n(Cc3ccccc3)c(=O)c2c1C	10.4µM*	-2.5%	-26.0%	·	·
CCOC(=O)C1=C(C)N(C)C(=S)NC1c1ccccc1Cl (stereo not drawn)	0.0%	-2.8%	-3.7%	-2.0%	?
Cc1ccccc1CNC(=O)CCSCc1cnn(-c2ccccc2)c1-n1cccc1	·	·	-14.4%	-4.7%	·
Cc1cc(C)n(-c2ccc(C(=O)OCC(=O)Nc3ccc(S(=O)(=O)N4CCCCC4)cc3)cc2)n1	·	-4.4%	-13.3%	·	-22.6%
N#CCN1C(=O)C2CCCN2c2ccc(S(=O)(=O)N3CCOCC3)cc21 (stereo not drawn)	?	0.6%	4.1%	-6.9%	-8.1%
N#Cc1c(-c2cccc(Br)c2)cc(-c2cccnc2)nc1N	13.1µM*	-21.4%	-16.2%	i	?
Cc1cncn1CCc1nc2c3ccccc3nc(SCC(=O)Nc3ccccc3F)n2n1	·	·	-18.2%	-20.6%	·
CCCCn1c(=S)[nH]c2ccc(N3CCOCC3)cc2c1=O	?	·	·	·	8.28µM*
CCN(CC)c1ccc(NC(=O)COc2ccccc2C#N)cc1S(=O)(=O)Nc1ccccc1OC	1.65µM*	-7.6%	-0.1%	i	9.28µM*
C=Cc1cccc(NC(=O)c2ccc(NC(=O)c3ccco3)cc2)c1	-5.3%	-8.9%	·	·	1.47µM*
CCCS(=O)(=O)c1ncc(Cl)c(C(=O)Nc2sc3c(c2C(=O)NCC)CCCC3)n1	·	·	-22.6%	-20.9%	·
FC(F)Oc1ccc(-n2cc(-c3ccc(Cl)cc3)[n+]3c2CCCCC3)cc1	1.47µM*	10.3%	-13.5%	i	?
O=C(CCOc1ccccc1)Nc1ccccc1	16.9%	9.4%	-14.7%	·	11.7µM*
COc1ccnc(Oc2ccc(F)cc2)c1C(=O)N/C=N/OCc1c(Cl)cccc1Cl	11.7µM*	-12.4%	-20.5%	-9.0%	?
Oc1c(CN2CCc3ccccc3C2)cc(Cl)c2cccnc12	·	-67.6%	?	2.51µM*	137.1%
CC(C)CC(=O)Nc1cc(-c2ccccc2F)nn1-c1ccccc1	·	·	3.0%	-4.5%	·
SMILES	Pf growth 48h	AMA1 RON2 block	VACV Venus inh	VACV mCherry inh	Pf growth 96h
Cn1c(=O)n(C)c2cc(N3CCCCC3)c(NC(=O)c3cccc(Cl)c3)cc21	10.4µM*	21.7%	-18.8%	i	?
CCOC(=O)[C@H]1[C@H]2COc3ccc(C)cc3[C@@H]2N2C(=O)c3ccc(Cl)cc3NC(=O)[C@@]12C	·	21.5%	?	i	·
CSc1ncccc1C(=O)NCC1Cc2cc(-c3cnccn3)cc(Cl)c2O1 (stereo not drawn)	·	·	-12.5%	i	·
CCOC(=O)C1=C(C)N=C2SC(C)C(=O)N2C1/C=C/c1ccccc1OC (stereo not drawn)	11.7µM*	-2.1%	-3.6%	-15.4%	·
O=C(CCCN1C(=O)/C(=C/c2ccco2)SC1=S)Nc1cccc(C(=O)O)c1	-8.1%	-5.4%	38.1%	-17.2%	13.1µM*
CCCc1cc(=O)n2[nH]c(NCc3c(F)cccc3Cl)nc2n1	0.1%	-1.7%	-25.6%	-17.2%	11.7µM*
COCCNC(=O)CCc1nnc(Cc2ccc(-c3ccccc3)cc2)o1	0.5%	-1.0%	·	·	11.7µM*
Cc1cc(NC(=O)CS(=O)(=O)c2cn(Cc3ccc(F)cc3)c3ccccc23)no1	·	0.0%	?	?	13.1µM*
O=C(CSc1nc2[nH]ncc2c(=O)n1-c1ccccc1)N1CCCCCC1	-21.4%	·	·	·	10.4µM*
COC(=O)c1ccc2nc(NC(=O)CN3C(=O)CCC3=O)sc2c1	-0.2%	-6.9%	-5.1%	-11.2%	0.828µM*
COc1ccc(NC2=C(c3ccc(C(F)(F)F)cc3)C(=O)c3ccccc32)cc1	·	·	9.7%	-5.5%	·
O=C(N/N=C/c1cc([N+](=O)[O-])ccc1O)c1cccc(N2CCCC2=O)c1	?	-43.8%	-1.8%	6.31µM*	32.6%
Cc1cccc(CC(=O)NC2CC(=O)N(c3ccccc3)C2)c1 (stereo not drawn)	·	·	-12.0%[7.34 µM]	-4.2%[7.34 µM]	·
O=C(c1ccc(CNS(=O)(=O)c2ccccc2)cc1)N1CCC2(CC1)OCCO2	55.0%	1.0%	-13.3%	i	8.28µM*
COc1ccccc1CN(C)CC(=O)c1c(C)[nH]c2ccccc12	·	·	-16.9%	-14.0%	·
